Results on 8 compounds are retold here after PubChem BioAssay (NCI).

Test systems include NCI-H23 lung; NCI-H226 lung; NCI-H322M lung; HOP-62 NSCLC; NCI-H460 lung; HOP-92 NSCLC; NCI-H522 lung; A549/ATCC NSCLC; 786-0 renal; COLO 205 colon; DU-145 prostate; K-562 leukemia; MALME-3M melanoma; MDA-MB-231 breast; RXF 393 renal; SF-268 CNS; SF-295 CNS; SF-539 CNS; UACC-257 melanoma; M14 melanoma.
What all share (experiment): NCI-60 one-dose screen, 48 h (100 = growth as untreated, 0 = no growth, -100 = all killed)
Holding throughout (conditions): 10 µM unless noted

This is part of a sample that, as a whole, favours compounds with a hit. Of some 83,000 tested, about 20% had one in any assay.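 Compound tested at a single concentration for 48 hours in 96-well plates; a percent growth value below 10 was scored as active.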 Unmarked numbers belong to inactive results. The source made the active and inactive calls.

Regarding `COc1cccc2c(=O)c3c(sc12)c(N1CCNCC1)nc1ccccc13`, the growth with NCI-H23 lung is 77.3%; in the assay on NCI-H226 lung it was 88.2%; with NCI-H322M lung, 92.8%; in the assay with HOP-62 NSCLC it was 81%; in the assay with NCI-H460 lung, -55.1% (active); in the assay with HOP-92 NSCLC, 51.7%. Further, the growth in the assay with NCI-H522 lung is 77.2%; with A549/ATCC NSCLC, 48.6%; in the assay on 786-0 renal, 78.9%; with COLO 205 colon, 30.9%; in the assay on DU-145 prostate it was 35.8%; with K-562 leukemia, -25.9% (active). The growth is 104% with MALME-3M melanoma; 53.1% in the assay on MDA-MB-231 breast; 79.7% in the assay with RXF 393 renal; 87.9% in the assay on SF-268 CNS; 102% in the assay with SF-295 CNS; 69.6% in the assay on SF-539 CNS. Also, the growth in the assay on UACC-257 melanoma is 101%; with M14 melanoma it was 81.3%.
With `Cn1cc(-c2cc3ncnc(Nc4ccc(CC(=O)Nc5cc(C(C)(C)C)on5)cc4)c3s2)cn1`, the growth is 50.2% in the assay with NCI-H23 lung; 26% with NCI-H226 lung; 32.9% in the assay on NCI-H322M lung; 58.1% with HOP-62 NSCLC; 28.4% in the assay with NCI-H460 lung; 35.8% in the assay on HOP-92 NSCLC. The growth with NCI-H522 lung is 36.3%; with A549/ATCC NSCLC it was 21.6%; in the assay on 786-0 renal it was 36%; with COLO 205 colon, 24.7%; with DU-145 prostate it was 29.9%; in the assay with K-562 leukemia, 11.1%. The growth is 43.4% with MALME-3M melanoma; 34.4% in the assay on MDA-MB-231 breast; 19.3% with RXF 393 renal; 31.6% with SF-268 CNS; 49.9% with SF-295 CNS; 15.7% in the assay with SF-539 CNS. The growth with UACC-257 melanoma was 59.3%; in the assay on M14 melanoma, 21.1%.
Regarding `Cc1nc(/N=C(\N)NC(=O)Nc2ccccc2Cl)sc1C`, the growth in the assay with NCI-H23 lung is 42.6%; in the assay on NCI-H226 lung it was 68%; in the assay with NCI-H322M lung, 51%; in the assay on HOP-62 NSCLC, 45%; in the assay on NCI-H460 lung it was 12.1%; in the assay with HOP-92 NSCLC it was 64.6%. Further, the growth with NCI-H522 lung was 18.6%; in the assay with A549/ATCC NSCLC, 47.8%; in the assay with 786-0 renal, 57.1%; with COLO 205 colon, 12.2%; with DU-145 prostate it was 13.2%; with K-562 leukemia, 13.1%. Also, the growth in the assay with MALME-3M melanoma is 53.1%; with MDA-MB-231 breast, 50.5%; in the assay with RXF 393 renal, 4.01% (active); in the assay on SF-268 CNS, 60.6%; in the assay with SF-295 CNS, 12.6%; with SF-539 CNS, 0.177% (active). Further, the growth is 69.5% with UACC-257 melanoma and 24% with M14 melanoma.
As for `COc1cc(C(=O)c2cnc(-c3cccc4[nH]ccc34)[nH]2)cc(OC)c1OC`, the growth with NCI-H23 lung was 26.4%; with NCI-H226 lung, 45.7%; in the assay with NCI-H322M lung, 35.3%; with HOP-62 NSCLC, 33.8%; in the assay with NCI-H460 lung it was 2.81% (active); in the assay with HOP-92 NSCLC it was 17.5%. For the same compound, the growth in the assay on NCI-H522 lung was -7.75% (active); with A549/ATCC NSCLC it was 24.5%; with 786-0 renal, 6.82% (active); with COLO 205 colon, -36.9% (active); with DU-145 prostate it was 2.85% (active); in the assay on K-562 leukemia, 8.88% (active). For the same compound, the growth was 60.8% in the assay on MALME-3M melanoma; -3.5% (active) with MDA-MB-231 breast; 66.7% with RXF 393 renal; 24.5% in the assay on SF-268 CNS; 21.6% in the assay with SF-295 CNS; 1.12% (active) in the assay on SF-539 CNS. Further, the growth is 85% in the assay with UACC-257 melanoma and -6.97% (active) in the assay with M14 melanoma.
With `CN1CCN(c2ccc(-c3ccc4ncc(C#N)c(Nc5ccc(F)c(Cl)c5)c4c3)cc2)CC1`, the growth in the assay on NCI-H23 lung was 77.4%; with NCI-H226 lung, 86.8%; with NCI-H322M lung, 19.7%; with HOP-62 NSCLC, 65.9%; with NCI-H460 lung, 27%; in the assay with HOP-92 NSCLC it was 63.5%. In addition, the growth with NCI-H522 lung was 33.3%; in the assay on A549/ATCC NSCLC it was 45.6%; with 786-0 renal, 45.4%; in the assay with COLO 205 colon, 47.5%; with DU-145 prostate it was 29.1%; in the assay on K-562 leukemia, 0.404% (active). In addition, the growth in the assay with MALME-3M melanoma was -63.5% (active); in the assay on MDA-MB-231 breast it was 76.8%; in the assay on RXF 393 renal, 27.3%; in the assay with SF-268 CNS it was 50.8%; in the assay on SF-295 CNS, 69.6%; in the assay with SF-539 CNS it was 54.3%. In addition, the growth in the assay with UACC-257 melanoma was -0.414% (active); with M14 melanoma, -33.5% (active).
`Cc1c(C(=O)/C=C/Nc2c(Cl)cc(S(N)(=O)=O)cc2Cl)sc2nc3ccccc3n12`: the growth was 99.8% in the assay with NCI-H23 lung; 99.6% in the assay on NCI-H226 lung; 107% in the assay on NCI-H322M lung; 107% in the assay on HOP-62 NSCLC; 104% in the assay with NCI-H460 lung; 111% in the assay on HOP-92 NSCLC. The growth was 89.9% with NCI-H522 lung; 103% in the assay with A549/ATCC NSCLC; 107% in the assay with 786-0 renal; 110% in the assay on COLO 205 colon; 107% in the assay with DU-145 prostate; 105% with K-562 leukemia. The growth in the assay with MALME-3M melanoma was 105%; in the assay with MDA-MB-231 breast, 102%; in the assay with RXF 393 renal, 115%; in the assay with SF-268 CNS, 95.4%; in the assay with SF-295 CNS, 101%; in the assay with SF-539 CNS, 96.6%. In addition, the values for the growth in the assay with UACC-257 melanoma and in the assay with M14 melanoma were 105% and 106%, respectively.
As to `COC(=O)/C=C1\S/C(=N\Nc2ccc([N+](=O)[O-])cc2[N+](=O)[O-])N(C2CCCCC2)C1=O`, the growth with NCI-H23 lung was 60%; in the assay with NCI-H226 lung, 80.7%; in the assay with NCI-H322M lung, 99.3%; with HOP-62 NSCLC, 86.8%; in the assay with NCI-H460 lung, 35.1%; in the assay on HOP-92 NSCLC it was 8.36% (active). Besides, the growth in the assay on NCI-H522 lung was 43.6%; with A549/ATCC NSCLC, 87.6%; with 786-0 renal, 61.1%; in the assay with COLO 205 colon, 42.5%; in the assay on DU-145 prostate it was 44.2%; with K-562 leukemia it was 17.8%. The growth was 87.5% with MALME-3M melanoma; 59.8% in the assay on MDA-MB-231 breast; 62% with RXF 393 renal; 71% in the assay with SF-268 CNS; 77.1% in the assay on SF-295 CNS; 69.2% in the assay on SF-539 CNS. For the same compound, the growth is 80.1% in the assay with UACC-257 melanoma and 78.1% with M14 melanoma.
On to `COc1ccc(/C=C2\Oc3cc(OCCN4CCC(Cc5ccccc5)CC4)ccc3C2=O)cc1OC`, for which the growth in the assay on NCI-H23 lung was 68.6%; with NCI-H226 lung it was 69.6%; with NCI-H322M lung, 96.2%; in the assay on HOP-62 NSCLC, 78.6%; in the assay with NCI-H460 lung, 66.5%; in the assay on HOP-92 NSCLC it was 47.7%. Moreover, the growth in the assay with NCI-H522 lung was 78.2%; in the assay with A549/ATCC NSCLC, 86.7%; in the assay with 786-0 renal, 78.4%; in the assay with COLO 205 colon, 19.1%; in the assay on DU-145 prostate it was 82.5%; in the assay with K-562 leukemia, 7.36% (active). For the same compound, the growth with MALME-3M melanoma is 52.7%; with MDA-MB-231 breast, 53.5%; with RXF 393 renal, 48%; in the assay with SF-268 CNS it was 79.8%; in the assay with SF-295 CNS, 82.6%; in the assay with SF-539 CNS it was 83%. Further, the growth with UACC-257 melanoma was 73.3%; in the assay with M14 melanoma, 30.2%.
